# Screening data: PubChem, National Center for Advancing Translational Sciences (NCATS)
# Only some compounds are listed: those with a hit (about 2.4% of all), similar ones and a draw of the others.
# Pol kappa inh-1: qHTS for Inhibitors of Polymerase Kappa | DNA polymerase kappa (Homo sapiens), Q9UBT6 | purified Pol kappa, fluorescent DNA synthesis assay, 10 min | Potency, µM (doses to about 107 µM), without a hit: at the top dose activity, negative = inhibition, hits mostly inhibitors | 400,000 compounds, 0.53% hits; also: potency is read from the fitted curve at half-maximal effect; % is scaled to controls: 0 for no effect and ±100 for the full control effect
#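 Readout: fluorescence, taken kinetically at 0 and 10 min. Conditions: 10 nM Pol kappa, 15 min RT compound preincubation, 50 nM substrate final. Controls: enzyme-free buffer wells.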
# WRN inhibitor: qHTS for Inhibitors of WRN Helicase; 360,000 compounds, 0.46% hits; Potency, µM (titrated, usually from 114 µM), without a hit: top-dose activity change, negative = inhibition, most hits filed as inhibitors; AID 651768, 2012; WRN helicase unwinding, fluorescent forked duplex, kinetic; also: potency is read from the fitted curve at half-maximal effect; % is scaled to controls: 0 for no effect and ±100 for the full control effect; nearly all actives have a fitted effect of over 55% in size
#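 Enzyme (20 nM final) and test compound sit together 15 min at room temperature before substrate addition. Substrate is a single-forked duplex oligonucleotide (100 nM) labelled with fluorophore and quencher, with 2 mM ATP; helicase unwinding raises red fluorescence, read kinetically.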
# FEN1 inh: qHTS Assay for the Inhibitors of Human Flap endonuclease 1 (FEN1). Recombinant FEN1 flap cleavage, fluorescence, 15 min. AID 588795, 2011. 390,000 compounds, 0.35% hits. Potency, µM (titrated, usually from 114 µM), for inactives: at the highest dose activity change, negative = inhibition, hits mostly inhibitors. P39748; also: potency is read from the fitted curve at half-maximal effect; % is scaled to controls: 0 for no effect and ±100 for the full control effect; nearly all actives have a fitted effect of over 65% in size
#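 Reaction started by adding substrate (50 nM final) to 10 nM enzyme after 15 min room-temperature compound preincubation. Reads at 0 and 15 min, with data normalized and fitted to a four-parameter Hill equation.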
# POLB inh: qHTS Assay for Inhibitors of DNA Polymerase Beta. P06746. Pol beta primer extension/strand displacement, fluorescence kinetic. Potency, µM (highest dose often 114 µM), for inactives: top-dose activity change, negative = inhibition, actives largely listed as inhibitors. 340,000 compounds, 1.3% hits. AID 485314, 2010; also: potency is read from the fitted curve at half-maximal effect; % is scaled to controls: 0 for no effect and ±100 for the full control effect
#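 Human Pol beta at 10 nM; strand-displacement substrate 50 nM final. Compound exposure 15 min at room temperature before start, reaction 10 min at room temperature.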
# Pol iota inh: qHTS for Inhibitors of Polymerase Iota | 390,000 compounds, 1% hits | Pol iota fluorescent replication assay, 10 min | Potency, µM (titrated, usually from 115 µM), for inactives: at the highest dose activity, negative = inhibition, most hits filed as inhibitors | DNA polymerase iota (Homo sapiens), Q9UNA4; also: potency is read from the fitted curve at half-maximal effect
#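 Pol iota at 10 nM preincubated 15 min with compounds at room temperature; reaction started with fluorescent substrate, 50 nM final. Fluorescence read kinetically at 0 and 10 min; buffer-only wells as negative control.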
# Pol eta inh-1: qHTS for Inhibitors of Polymerase Eta | recombinant Pol eta, fluorescent DNA replication assay | Potency, µM (top dose mostly 114 µM), for the others: top-dose activity change, negative = inhibition, hits mostly inhibitors | 390,000 compounds, 1.2% hits | AID 588591, 2011; also: potency is read from the fitted curve at half-maximal effect; % is scaled to controls: 0 for no effect and ±100 for the full control effect
# Target sequence (Q9Y253 whole entry, looked up): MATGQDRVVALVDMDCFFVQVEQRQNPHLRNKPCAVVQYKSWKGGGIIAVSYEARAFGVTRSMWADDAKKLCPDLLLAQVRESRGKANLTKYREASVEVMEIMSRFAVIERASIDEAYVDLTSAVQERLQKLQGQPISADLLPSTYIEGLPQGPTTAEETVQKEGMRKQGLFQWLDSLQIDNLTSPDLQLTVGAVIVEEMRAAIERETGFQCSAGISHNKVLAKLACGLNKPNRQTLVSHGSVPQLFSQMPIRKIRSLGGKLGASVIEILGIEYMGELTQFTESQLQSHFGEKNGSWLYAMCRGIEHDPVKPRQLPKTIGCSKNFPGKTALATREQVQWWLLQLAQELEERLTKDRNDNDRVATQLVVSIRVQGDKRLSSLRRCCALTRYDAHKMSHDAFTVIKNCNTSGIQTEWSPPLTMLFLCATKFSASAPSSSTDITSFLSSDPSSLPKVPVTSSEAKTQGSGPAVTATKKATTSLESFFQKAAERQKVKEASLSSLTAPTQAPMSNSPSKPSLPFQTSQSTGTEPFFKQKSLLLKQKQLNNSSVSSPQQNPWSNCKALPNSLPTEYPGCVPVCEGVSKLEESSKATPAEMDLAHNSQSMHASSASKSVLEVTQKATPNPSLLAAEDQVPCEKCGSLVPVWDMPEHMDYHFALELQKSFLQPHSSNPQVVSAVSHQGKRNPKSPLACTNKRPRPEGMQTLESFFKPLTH
#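 Pol eta at 10 nM preincubated with compounds 15 min at room temperature; reaction started with fluorescent substrate (50 nM final) and read kinetically at 0 and 10 min.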
# GALK inh confirm: Confirmation Assay for Inhibitors of Human Galactokinase (GALK) | shares compounds with Pol eta inh-1 | purified GALK, Kinase-Glo ATP depletion luminescence | Potency, µM (highest dose often 115 µM), for the others: at the top dose activity, negative = inhibition, usual class: inhibitors | 150 compounds, 70% hits | AID 2015, 2009
# Redox cycling: Confirmatory Assay for Inhibitors of Human Galactokinase (GALK): Phenol-HRP redox assay counterscreen; Phenol red-HRP H2O2 redox cycling, absorbance 600 nm; 150 compounds, 40% hits; Potency, µM (highest dose often 115 µM), without a hit: at the top dose activity change, negative = H2O2 signal, most hits filed as inhibitors; shares compounds with Pol eta inh-1; AID 2035, 2009
# HEK293 tox: Secondary Assay for Inhibitors of Human Galactokinase (GALK): HEK-293 Cell Viability Assay; 170 compounds, 10% hits; Potency, µM (series often up to 46.1 µM), for inactives: at the top dose activity change, negative = cytotoxicity, most hits filed as inhibitors; HEK-293 viability, ATP luminescence (CellTiter-Glo), 24/48 h; shares compounds with Pol eta inh-1; also: potency is read from the fitted curve at half-maximal effect; % is scaled to controls: 0 for no effect and ±100 for the full control effect
# Pol kappa inh-2: qHTS for Inhibitors of Polymerase Kappa: Confirmatory Assay for Cherry-picked Compounds. shares compounds with Pol eta inh-1. purified Pol-kappa, fluorescent strand-displacement substrate. Potency, µM, most hits filed as inhibitors. 920 compounds, 76% hits. AID 720501, 2013; also: potency is read from the fitted curve at half-maximal effect
# Pol eta inh-2: qHTS for Inhibitors of Polymerase Eta: Confirmatory Assay for Cherry-picked Compounds; 2,600 compounds, 64% hits; Pol eta primer extension, TAMRA/BHQ fluorescence, 10 min; Potency, µM, usual class: inhibitors; shares compounds with Pol eta inh-1; also: potency is read from the fitted curve at half-maximal effect
# Numbers without * were called inactive; ? = inconclusive; . = no result shown; [ ] = remark or other dose. Calls follow the shape of the dose curve; as a rule, active = well fitted curve in the direction sought with a large enough effect; inconclusive = small, poorly fitted or top-dose-only effect, or another doubt; inactive = no such curve, though single readings can be large; an effect the other way counts as inactive or inconclusive.
SMILES,Pol kappa inh-1,WRN inhibitor,FEN1 inh,POLB inh,Pol iota inh,Pol eta inh-1,Pol eta inh-2,others
COc1ccc(Cl)cc1NC(=O)c1c(NCc2ccc(C)o2)sc2c1CCCCC2,-7%[60.1 µM],.,-18%,-2%,?,?,?,Pol kappa inh-2=?
CS(=O)(=O)C1=NSC2=NC(=O)/C(=C\c3cccn3-c3ccccc3Cl)C(=N)N21,?,-10%[11.6 µM],?,35µM*,?,40µM*,?,
O=C1C(C2=C(O)c3ccccc3C2=O)=Nc2ccccc21,-22%,-26%,-21%,9%,27%,32µM*,.,GALK inh confirm=24µM*;Redox cycling=15µM*;HEK293 tox=9%
O=C(CCC1N=C2c3ccccc3N=C(SCC(=O)NCc3ccco3)N2C1=O)NCc1ccco1 (stereo not drawn),?,?,0%,32µM*,13µM*,?,?,
Cc1ccc(C(=O)NC2(O)C(=O)c3ccccc3C2=O)cc1C,-9%,-5%[11.6 µM],-15%,12%,2µM*,45µM*,?,GALK inh confirm=27µM*;Redox cycling=12µM*;HEK293 tox=3%
O=C1CCCC2=C1C1(CCCCC1)N=C(Nc1nc3ccccc3o1)N2,-10%,-8%,?,-23%,1%,-17%,.,GALK inh confirm=17µM*;Redox cycling=-5%;HEK293 tox=-2%
COc1ccc(C2c3[nH]c4ccc(OC)cc4c3CCN2C(=O)Nc2ccccc2)cc1 (stereo not drawn),-11%,.,7%,-22%,3%,-15%,.,
O=C(O)CC(C(=O)O)c1ccc(OCCCCOc2ccc(C(CC(=O)O)C(=O)O)cc2)cc1 (stereo not drawn),79µM*,-14%[11.6 µM],8%,?,79µM*,18µM*,9.5*,Pol kappa inh-2=9.5*
C/C(=N\Nc1ccc(Cl)c(C(=O)O)c1)c1cccc2ccccc12,?,?,-4%,28µM*,16µM*,7.9µM*,27*,
Cc1ccc(C)c(OCC(=O)Nc2nonc2NC(=O)COc2cc(C)ccc2C)c1,-7%,-9%,6%,-25%,?,-11%,.,
COCCCNC(=O)c1oc2c(c1C)-c1nn(Cc3cccc(Cl)c3)cc1CC2,-8%,.,-18%,-7%,?,-8%,.,
O=C(O)COn1c(-c2ccccc2)nc2ccc([N+](=O)[O-])cc21,?,-13%[11.6 µM],-5%,35µM*,?,18µM*,?,
Cc1cc(C=C2C(=O)c3ccccc3C2=O)c(C)n1-c1ccc(C(=O)O)cc1,?,?,?,?,35µM*,25µM*,?,
CC(N)(C(=O)O)c1ccc(S(=O)(=O)O)cc1 (stereo not drawn),2%[19.4 µM],.,.,.,.,.,.,
COc1cc(/C=C2/SC(=Nc3ccc(O)cc3)NC2=O)cc(OC)c1O,-28%,-15%,-17%,-22%,?,3%,.,
NC(=O)c1ccsc1NC(=O)c1ccc([N+](=O)[O-])o1,79µM*,-9%[11.6 µM],?,.,50µM*,45µM*,?,
Nc1nc(Nc2ccccc2)nc2ccccc12,-9%,0%,-9%,19%,-17%,-10%,.,
COc1cc(O)cc2cc3c(c(O)c12)C(=O)CC(C)(O)O3 (stereo not drawn),?,-7%[11.6 µM],?,50µM*,?,45µM*,?,
O=C(Nc1nnc(-c2ccccc2)s1)C1CCCN(C(=O)c2ccoc2)C1 (stereo not drawn),-7%,.,-5%,.,4%,.,.,
CC(C)CC1=NN2C(=N)/C(=C\c3coc4ccccc4c3=O)C(=O)N=C2S1,?,?,32µM*,20µM*,?,20µM*,76*,
CN(C(=O)C=Cc1ccco1)c1ccccc1,-6%,?,-3%,.,9%,-4%,.,
Nc1nnc(CC(=O)N/N=C/c2cc([N+](=O)[O-])cc(Br)c2O)s1,50µM*,56µM*,-31%,?,?,?,?,Pol kappa inh-2=47*
O=C(O)c1ccc(/C=N/NC(=O)c2cc3ccccc3cc2O)cc1,50µM*,?,?,.,16µM*,22µM*,?,
COc1cccc(CNC(=O)CN2c3cccc4cccc(c34)S2(=O)=O)c1,?,-10%[11.6 µM],-12%,.,45µM*,14µM*,?,
Cc1ccccc1OCC(=O)OCC(=O)Nc1ncc(Cl)c(C)c1Cl,?,-11%[11.6 µM],-8%,.,?,28µM*,?,Pol kappa inh-2=?
SMILES,Pol kappa inh-1,WRN inhibitor,FEN1 inh,POLB inh,Pol iota inh,Pol eta inh-1,Pol eta inh-2,others
O=C(Cn1ncc2c3ccccc3n(Cc3ccccc3)c2c1=O)N1CCCCCC1,-10%,.,4%,2%,27%,-21%,.,
Cc1ccc(-c2csc(NC(=O)c3ccno3)n2)cc1,-24%,-25%[57.1 µM],4%,14µM*,?,45µM*,?,
O=C(NCCc1ccccc1)c1cnc2sc(N3CCCCC3)nn2c1=O,13%,.,19%,21%,46%,-3%,.,
COc1ccc(-c2nc3nc(C)cc(Nc4cccc(C(F)(F)F)c4)n3n2)cc1,-7%,.,18%,?,-17%,?,.,Pol kappa inh-2=19*
CCc1cccc(C)c1NC(=O)C1CCN(S(=O)(=O)c2c(C)noc2/C=C/c2c(C)cc(C)cc2C)CC1,2%[60.1 µM],.,-3%,?,13%,?,.,
CCNc1ncc2ncc(=O)n(CCOC)c2n1,8%[60.1 µM],.,.,.,.,.,.,
